Screens: PubChem BioAssay, National Center for Advancing Translational Sciences (NCATS)
Only some compounds are listed: those with a hit (about 9.4% of all), similar ones and a draw of the others.
NPC1 prom act = qHTS Assay for NPC1 Promoter Activators; 2.4% of 320,000 active; Huh7 NPC1 promoter luciferase reporter, 24 h; Potency, µM (top dose mostly 9.22 µM), usual class: activators; note: nearly all actives have a fitted effect of over 60% in size
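Quantitative HTS used a cell-based reporter: Huh7 cells stably bearing the NPC1 promoter upstream of luciferase were treated with compounds for 24 h, and promoter activation was read as luminescence.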
ELG1 DNA repair = qHTS screen for small molecules that inhibit ELG1-dependent DNA repair in human embryonic kidney (HEK293T) cells expressing luciferase-tagged ELG1 | HEK293T ELG1-luciferase reporter, luminescence, 16 h; DNA damage induced by 5-fluorouridine | Potency, µM (doses to about 46.1 µM), hits mostly inhibitors | 2.3% of 330,000 active | AID 504467, 2011; note: nearly all actives have a fitted effect of over 55% in size
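Quantitative HTS, concentration-response format. 2,000 cells/well co-treated with 5-fluorouridine and compound, 16 hr in 5% CO2 at 37 °C; ONE-Glo luminescence read after 30 min.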
Rab9 promoter act = qHTS Assay for Rab9 Promoter Activators. Huh7 Rab9 promoter-luciferase reporter, luminescence, 24 h. Potency, µM (doses to about 9.22 µM), most hits filed as activators. 2.8% of 320,000 active. AID 485297, 2010; note: nearly all actives have a fitted effect of over 60% in size
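Stable Rab9-luc Huh7, 1500 cells/well, 2 h settle; cmpd in DMSO, 24 h, 37 °C/5% CO2; luciferase reagent 10 min RT; luminescence.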
FLuc modulator = qHTS profiling assay for firefly luciferase inhibitor/activator using purifed enzyme and Km concentrations of substrates (counterscreen for miR-21 project) | purified FLuc, Km substrates, luminescence inhibition | Potency, µM (titrated, usually from 57.5 µM), usual class: inhibitors | AID 588342, 2011 | Luciferin 4-monooxygenase (Photinus pyralis), P08659 | 6.9% of 360,000 active; note: nearly all actives have a fitted effect of over 55% in size
Target sequence (P08659 whole entry, looked up): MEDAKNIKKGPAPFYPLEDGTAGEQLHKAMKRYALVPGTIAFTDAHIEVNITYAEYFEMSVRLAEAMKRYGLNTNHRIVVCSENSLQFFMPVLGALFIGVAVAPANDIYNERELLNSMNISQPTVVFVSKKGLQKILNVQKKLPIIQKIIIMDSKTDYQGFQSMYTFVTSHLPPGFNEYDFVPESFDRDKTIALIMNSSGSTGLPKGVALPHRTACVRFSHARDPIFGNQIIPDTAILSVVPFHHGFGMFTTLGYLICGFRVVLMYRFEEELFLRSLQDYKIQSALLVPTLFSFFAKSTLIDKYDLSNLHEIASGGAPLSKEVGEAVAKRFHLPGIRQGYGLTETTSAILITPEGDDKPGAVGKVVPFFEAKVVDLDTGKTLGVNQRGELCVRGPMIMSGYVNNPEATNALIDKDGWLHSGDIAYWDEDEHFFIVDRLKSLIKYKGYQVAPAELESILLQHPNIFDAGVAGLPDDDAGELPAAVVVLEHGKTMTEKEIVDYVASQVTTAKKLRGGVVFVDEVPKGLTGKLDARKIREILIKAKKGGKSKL
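Biochemical qHTS of compounds, final roughly 60 µM downward over six points, against 10 nM purified firefly luciferase using Km concentrations of substrates (10 uM D-luciferin, 10 uM ATP) in Tris acetate pH 7.5 buffer; luminescence output.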
ELG1 genotox = qHTS screen for small molecules that induce genotoxicity in human embryonic kidney (HEK293T) cells expressing luciferase-tagged ELG1; AID 504466, 2011; HEK293T ELG1-luciferase reporter, luminescence, 16 h; Potency, µM (series often up to 46 µM), most hits filed as activators; 1.3% of 330,000 active; note: nearly all actives have a fitted effect of over 60% in size
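Genotoxic stress is detected as increased luminescence from luciferase-tagged ELG1 in HEK293T cells, measured with ONE-Glo after a 16 hr treatment at 37 °C.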
SMN2 splice enh = qHTS Assay for Enhancers of SMN2 Splice Variant Expression; AID 1458, 2008; 2.8% of 210,000 active; HEK293 SMN2-luciferase splicing reporter, luminescence, 30-36 h; Potency, µM (series often up to 46.1 µM), actives largely listed as activators; note: nearly all actives have a fitted effect of over 55% in size
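HEK293 cells carry an SMN2 minigene-luciferase reporter in which exon 7 inclusion puts luciferase in frame. Cells were seeded at 2000 cells/well, attached for 10-12 hours, then exposed to compounds for 30-36 hours at 37C before ONE-Glo luminescence.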
A number is an active result; – = inactive; ? = inconclusive; · = no result shown; [ ] = another dose, or the depositor's remark. Calls come from the whole dose curve; as a rule, active = well fitted curve in the direction sought with a large enough effect; inconclusive = small, poorly fitted or top-dose-only effect, or another doubt; inactive = no such curve, though single readings can be large; an effect the other way counts as inactive or inconclusive.

SMILES | NPC1 prom act | ELG1 DNA repair | Rab9 promoter act | FLuc modulator | ELG1 genotox | SMN2 splice enh
CCOc1ccc(C2=NNC(c3cccs3)=Nc3ccc(OC)cc32)cc1 | – | ? | – | 21µM | – | –
CCOC(=O)c1c(C)oc2nc(C)nc(NCc3ccc(F)cc3)c12 | · | · | · | – | · | ·
Cc1sc2ncnc(N3CCC(C(=O)Nc4ccc(OC(F)F)c(Cl)c4)CC3)c2c1C | · | 10µM | · | · | – | ·
Cc1ccc(NC(=S)N2CCCC(O)C2)cc1 (stereo not given) | – | ? | – | 17µM | ? | ?
COCCCn1c(SCC(=O)Nc2ccc(C)cc2)nc2ccccc2c1=O | – | ? | – | 24µM | – | ·
COC(=O)C1=NN(C(=O)c2cccc(Br)c2)C(O)(c2ccc(Cl)cc2)C1 (stereo not given) | – | – | – | 10.7µM | – | ·
CCOc1ccc(C(=O)Nc2ccc(-c3nc4cc(C)ccc4o3)cc2)cc1 | · | · | · | – | · | ·
COc1ccccc1-c1ccc(SCc2ccccc2F)nn1 | – | ? | ? | 13.5µM | – | –
O=C(/C=C/c1ccc(OC2CSC2)cc1)c1ccc(Cl)cc1 | – | ? | – | 10.7µM | – | –
COc1ccc(CN2CCc3nc(SCC(=O)Nc4cc(C)cc(C)c4)[nH]c(=O)c3C2)cc1 | · | · | · | – | · | ·
CCOC(=O)C1CCN(c2nc3c(S(=O)(=O)c4ccccc4)nnn3c3ccsc23)CC1 | · | · | · | – | · | ·
COc1cc(C(=O)N/N=C(\C)c2ccc3c(c2)OCO3)cc(OC)c1OC | – | – | – | – | – | –
CC(C)COC(=O)Cn1nnc2sc(-c3ccccc3)cc2c1=O | · | · | · | – | · | –
c1ccc(Sc2ncnc3ccccc23)cc1 | – | – | – | 19µM | – | ·
O=C(NC1CCCCC1)c1cc(-c2ccc(Cl)cc2)on1 | – | ? | – | – | – | ·
COc1ccccc1OCCSc1nc2ccccc2n1CCC(=O)O | – | ? | – | 26.9µM | – | ·
COc1ccc(Nc2nccc(-c3cccc(N)c3)n2)cc1 | 1.8µM | ? | ? | 2.7µM | – | ·
COc1cc(/C=C2\SC(=S)N(NS(=O)(=O)c3ccc(C)cc3)C2=O)ccc1O | – | – | – | 21µM | – | ·
Cc1ccccc1CNC(=O)CCC(=O)N1CC2CCCN2c2ccccc21 (stereo not given) | · | · | · | – | · | ·
Cc1nn(C)c(C(=O)Nc2ccc3c(c2)OCO3)c1[N+](=O)[O-] | – | ? | – | ? | – | ·
O=C(Cc1ccc(Br)cc1)Nc1ncc([N+](=O)[O-])s1 | ? | – | ? | ? | – | ·
CCOc1ccc(Nc2nc(Nc3ccc(OCC)cc3)nc(N3CCOCC3)n2)cc1 | · | · | · | – | · | –
Cc1c2cnn(-c3ccccc3)c(=O)c2c(C)n1CC(=O)NCc1ccccc1 | · | · | · | – | · | –
CCN(CC)c1ccc2nc3ccc(N)cc3[n+](-c3ccccc3)c2c1 | – | ? | – | 13µM | – | ·
CCc1ccccc1NC(=O)CCNS(=O)(=O)c1ccc2c(c1)CCCC(=O)N2 | · | · | · | – | · | ·
SMILES | NPC1 prom act | ELG1 DNA repair | Rab9 promoter act | FLuc modulator | ELG1 genotox | SMN2 splice enh
N#Cc1cnn(-c2nc3sc4c(c3c(=O)[nH]2)CCCC4)c1N | – | ? | – | 6µM | – | –
CC1Cc2cc(/C(O)=C3/C(=O)C(=O)N(CCCn4ccnc4)C3c3ccco3)ccc2O1 (stereo not given) | ? | ? | 2.82µM | 15.1µM | ? | –
COc1ccc(NC(=O)CCN2C(=O)c3ccccc3C2=O)cc1 | – | – | – | – | – | ·
CCCCC(CC)COCC1CO1 (stereo not given) | · | · | · | · | · | –
O=C(/C=C/c1cccc(F)c1)Nc1ccc(S(=O)(=O)N2CCOCC2)cc1 | · | ? | · | · | – | ·
Cc1ccc(NC(=O)C2CCN(S(=O)(=O)c3c(C)noc3/C=C/c3ccco3)CC2)nc1 | – | 14.6µM | – | – | – | –[1.84 µM]
